The text below walks through data of PubChem BioAssay AID624330 (Southern Research Specialized Biocontainment Screening …, 2012).

Among all 340,000 compounds or so, about 2,100 (0.62%) were called active.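 The calls were made as follows: active = first-screen hits whose inhibition reached a set limit at any dose in the follow-up dose series; inconclusive = inhibition above the set first-screen limit but never retested; inactive = the rest.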 Not all results are given here. Potency and affinity values are given separately.

In the test the target is Rac GTPase-activating protein 1 (Homo sapiens) (UniProt Q9H0H5). In words: blockers of MgcRacGAP-driven Rac1 GTP hydrolysis – biochemical, ADP Hunter fluorescence, primary and confirmatory, confirmation (AID 624330).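 Also: fluorescence reports GDP produced by GAP-driven GTP hydrolysis.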 The settings on record: MgcRacGAP-stimulated Rac1 GTP hydrolysis, at 30 µM, active compounds read high, GST-tagged Rac1 F28L mutant substrate.
Chain of Rac GTPase-activating protein 1 (Homo sapiens) (Q9H0H5 whole entry, looked up): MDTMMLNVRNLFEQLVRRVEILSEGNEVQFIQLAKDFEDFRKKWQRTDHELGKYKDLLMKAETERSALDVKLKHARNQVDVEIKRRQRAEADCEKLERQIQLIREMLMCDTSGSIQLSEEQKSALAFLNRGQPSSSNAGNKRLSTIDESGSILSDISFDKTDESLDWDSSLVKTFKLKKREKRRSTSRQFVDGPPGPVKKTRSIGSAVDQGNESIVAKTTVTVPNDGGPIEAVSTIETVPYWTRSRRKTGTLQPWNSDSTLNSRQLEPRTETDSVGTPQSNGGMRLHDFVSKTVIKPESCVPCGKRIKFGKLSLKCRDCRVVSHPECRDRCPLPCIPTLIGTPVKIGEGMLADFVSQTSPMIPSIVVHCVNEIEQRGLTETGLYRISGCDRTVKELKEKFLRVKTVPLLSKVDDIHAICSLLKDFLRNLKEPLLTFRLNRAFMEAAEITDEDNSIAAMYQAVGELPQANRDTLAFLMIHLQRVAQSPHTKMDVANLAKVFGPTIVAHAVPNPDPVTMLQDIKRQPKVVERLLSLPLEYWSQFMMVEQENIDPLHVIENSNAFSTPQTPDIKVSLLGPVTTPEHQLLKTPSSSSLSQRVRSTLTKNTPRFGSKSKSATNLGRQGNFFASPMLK
In the case of `CCCCOc1ccccc1N1CCN(CCCN2C(=O)C3CCCN3C2=O)CC1` (configuration not stated), the inhibition is 9.54% (inactive).

For `Cc1c2cnn(CC(=O)NCCCN3CCCCC3C)c(=O)c2c(C)n1Cc1ccccc1` (configuration not stated), the inhibition is 8.86% (inactive).

Regarding `O=C1CCc2ccccc2N1`, the inhibition is 3.09% (inactive).

With `Clc1ccc2c(c1)Nc1ccccc1CC2`, the inhibition is 9.56% (inactive).

Regarding `CCn1c(COc2ccc(=O)n(-c3ccccc3)n2)nnc1SC`, the inhibition is 7.04% (inactive).

As for `COc1cccc2c1C(=O)c1c(O)c3c(c(O)c1C2=O)C[C@](O)(C(C)=O)C[C@H]3O[C@@H]1C[C@@H](N)[C@@H](O)[C@@H](C)O1`, the inhibition was 21.3% (inactive).

On to `COc1cccc2c1C(=O)c1c(O)c3c(c(O)c1C2=O)CC(O)(C(C)=O)CC3OC1CC(N(C)C)C(O)C(C)O1` (configuration not stated), for which the inhibition is 16.8% (inactive).

In the case of `COc1cccc2c1C(=O)c1c(O)c3c(c(O)c1C2=O)CC(O)(C(C)=O)CC3OC1CC(O)C(O)C(C)O1` (configuration not stated), the inhibition is 11.6% (inactive).

Consider `COc1cccc2c1C(=O)c1c(O)c3c(c(O)c1C2=O)CC(O)(C(=O)CO)CC3OC1CC(N(C)C)C(O)C(C)O1` (configuration not stated), for which the inhibition was 20.6% (inactive).

In the case of `C/C(=N\NC(=O)c1ccc(Cl)c(Cl)c1)c1cccc(NC(=O)C(C)C)c1`, the inhibition was 10% (inactive).

On to `CCCCC(=O)OCC(=O)C1(O)Cc2c(O)c3c(c(O)c2C(OC2CC(NC(=O)C(F)(F)F)C(O)C(C)O2)C1)C(=O)c1c(OC)cccc1C3=O` (configuration not stated), for which the inhibition was 6.09% (inactive).

Turning to `CCCn1c2c(c(O)c(C(=O)NCc3ccccc3)c1=O)CCCC2`, the inhibition was 0.77% (inactive).

`COCCCN(C(=O)CSCC(=O)Nc1ccc(C)cc1)c1c(N)n(Cc2ccccc2)c(=O)[nH]c1=O`: the inhibition was 8.76% (inactive).

For the molecule `COc1cc(NC(=O)CN2C(=O)NC(CC(C)C)C2=O)cc(OC)c1OC` (configuration not stated), the inhibition was 6.04% (inactive).

In the case of `CC1(C)C(=O)Nc2ccccc2N1C(=O)CN1C(=O)NC(CCc2ccccc2)C1=O` (configuration not stated), the inhibition was 2.92% (inactive).

Regarding `Cc1cc(C)cc(NC(=O)COC(=O)CCCNC(=O)c2ccc(Cl)cc2)c1`, the inhibition is 3.85% (inactive).

For `COc1ccc(CCNC(=O)c2ccc(N3CCCC3=O)cc2)cc1OC`, the inhibition was 12.5% (inactive).

In the case of `COc1ccc(-c2nnn(CC(=O)N(CC(=O)NCCC(C)C)c3ccccc3)n2)cc1OC`, the inhibition was 1.41% (inactive).

Take `Oc1ccc(-c2[nH]ncc2-c2ccc(Br)cc2)c(O)c1`: the inhibition was 26.8% (inactive).

Regarding `COc1ccc(-c2[nH]ncc2-c2ccc(Cl)cc2)c(O)c1`, the inhibition is 11.8% (inactive).

Regarding `CC(C)(C)c1ccc(C(=O)N/C(=C\c2ccco2)C(=O)Nc2ccccc2C(=O)O)cc1`, the inhibition was 7.9% (inactive).

As to `C[C@H](NC(=O)C1CCN(S(=O)(=O)c2ccccc2)CC1)C(=O)NC1CC1`, the inhibition is 4.17% (inactive).

For `O=C(NCc1ccc2c(c1)OCO2)c1cc(-c2ccccc2)c(N2CCOCC2)s1`, the inhibition is 11.5% (inactive).

`Cc1ccc(NC2CCCN(C(=O)CCC3=NNC(=O)CC3)C2)cc1C` (configuration not stated): the inhibition is 11.1% (inactive).

For the molecule `COc1ccc(C(=O)C2CCCN(C(=O)CCC3=NNC(=O)CC3)C2)c(C)c1` (configuration not stated), the inhibition was -12.3% (inactive).

With `O=C1CCC(C(=O)N2CCCC(Nc3ccc(F)cc3)C2)=NN1` (configuration not stated), the inhibition is 13.7% (inactive).

For the molecule `COc1ccc(N2CCN(C(=O)C3=NNC(=O)CC3)CC2)cc1`, the inhibition was 4.93% (inactive).

As for `O=C(O)c1ccc(S(=O)(=O)N(Cc2ccc(F)cc2)C2CCCCC2)cc1`, the inhibition was 7.41% (inactive).

On to `O=C(Nc1ccc(N2CCOCC2)nc1)c1ccc(F)cc1`, for which the inhibition is 3.12% (inactive).

Regarding `COc1ccc2cc(/C=N/NC(=O)c3c(Cl)cnn3C)c(Cl)nc2c1`, the inhibition was 3.85% (inactive).

For `Cc1ccc(CCNc2ncnc(Cl)c2N)cc1`, the inhibition is 6.24% (inactive).

In the case of `Nc1c(Cl)ncnc1NCCO`, the inhibition was 12.3% (inactive).

`Cc1ccc(/C=N/Nc2ncnc3nc[nH]c23)cc1`: the inhibition is 11.9% (inactive).

As for `Clc1ccc(/C=N/Nc2ncnc3nc[nH]c23)cc1`, the inhibition was 19.8% (inactive).

Take `Nc1c(Cl)ncnc1N/N=C/c1cccc(O)c1`: the inhibition was -2.65% (inactive).

`COc1ccc(/C=N/Nc2ncnc(Cl)c2N)cc1OC`: the inhibition is 9.22% (inactive).

Turning to `Nc1c(Cl)ncnc1N/N=C/c1cccnc1`, the inhibition is -0.02% (inactive).

For `COc1cccc(/C=N/Nc2ncnc(Cl)c2N)c1O`, the inhibition is 7.43% (inactive).

Regarding `CC1CCc2cc(F)ccc2N1C(=O)CN1C(=O)c2ccccc2C1=O` (configuration not stated), the inhibition was 7.46% (inactive).

As to `FC(F)(F)c1ccncc1-c1nnc(C2CCCCC2)o1`, the inhibition is 12.4% (inactive).

Regarding `CCCC(c1nnnn1Cc1ccc(OC)cc1)N1CCC(C(N)=O)CC1` (configuration not stated), the inhibition was 3.71% (inactive).

Consider `CC12CC(NC(=O)N1c1cccc(C(=O)N3CCN(c4ccccc4F)CC3)c1)c1ccccc1O2` (configuration not stated), for which the inhibition was 4.9% (inactive).

Consider `COC(=O)c1ccc(/C=N/NC(=O)C2CC(=O)N(c3ccc(OC)cc3)C2)cc1` (configuration not stated), for which the inhibition is -2.9% (inactive).

In the case of `CN(CC(=O)Nc1ccccc1C(F)(F)F)C(=O)CN1C(=O)C2CCCCC2C1=O` (configuration not stated), the inhibition was 8.57% (inactive).

With `COc1cccc2sc3cc(NCc4ccc5c(c4)OCO5)ccc3c(=O)c12`, the inhibition was 3.16% (inactive).

Turning to `CCN(CC)C(=O)C1=C(C)N(Cc2ccc(F)cc2)C(=O)C(CC(=O)NCc2ccco2)C1` (configuration not stated), the inhibition is 13.8% (inactive).

As to `CCn1cnc2cc(NCc3ccc(C)cc3)ccc21`, the inhibition is 25.6% (inactive).

Regarding `CCn1cnc2cc(NCc3ccc(Cl)cc3)ccc21`, the inhibition was 20% (inactive).

For `COc1cc(NC(=S)N2CCCCC2C)cc(OC)c1OC` (configuration not stated), the inhibition is 12.9% (inactive).

Consider `CC(C)(C#CC(O)(c1ccccc1)c1ccccc1)N1CCCC1`, for which the inhibition is 11.3% (inactive).

On to `C[C@H]1CN(S(=O)C(C)(C)C)[C@@H](CCO)/C1=C\CCO` (some centres not stated), for which the inhibition is 5.48% (inactive).

With `C=CCNC(=O)CC(=O)N/N=C/c1ccccc1F`, the inhibition is -1.62% (inactive).

In the case of `Cc1cccc(N2CC(C(=O)Nc3cccc(S(=O)(=O)N4CCCCC4)c3)CC2=O)c1C` (configuration not stated), the inhibition was 5.62% (inactive).

In the case of `CCOc1ccccc1OCCCOc1ccc(C)cc1Cl`, the inhibition was 12% (inactive).

For `Cn1c(=O)c2nc(SCc3ccccc3)n(C)c2n(C)c1=O`, the inhibition was 6.08% (inactive).

For `CCCCn1c(C)nc2c(=O)n(C)c(=O)[nH]c21`, the inhibition is 4.63% (inactive).

Turning to `CCOC(=O)c1nc2c(=O)n(C)c(=O)n(C)c2n(C)c1=O`, the inhibition is 0.79% (inactive).

Consider `CCn1c(=O)n(C)c2c(=O)n(C)c(=O)n(C)c21`, for which the inhibition is -0.22% (inactive).

Regarding `CNc1nc2c(c(=O)n(C)c(=O)n2C)n1Cc1ccccc1`, the inhibition was -6.26% (inactive).

With `CCCCn1c(Cl)nc2c1c(=O)n(C)c(=O)n2C`, the inhibition was 9.62% (inactive).

With `CCCn1nc(C(=O)NNC(=O)CCCOc2ccc(OC)cc2)c2ccccc2c1=O`, the inhibition is 1.29% (inactive).

With `Cc1nc(N2CCCCC2)c2sc(=S)n(C)c2n1`, the inhibition was 5.47% (inactive).

Regarding `CCOc1ccc(C(=O)NCCc2ccc3c(c2)OCCO3)cc1`, the inhibition was 6.99% (inactive).

On to `O=C(Nc1cc(C(F)(F)F)ccc1N1CCOCC1)c1ccc(F)cc1`, for which the inhibition is 9.9% (inactive).

Take `CS(=O)(=O)c1nc(S(=O)(=O)c2ccc(Cl)cc2)c(N2CCCCC2)s1`: the inhibition is 5.12% (inactive).

Consider `COCCCNC(=O)C1CCC(CNS(=O)(=O)c2ccc(Cl)cc2)CC1` (configuration not stated), for which the inhibition was -9.18% (inactive).

For `O=C(COc1ccc2c3c(c(=O)oc2c1)CCC3)NCCCN1CCCC1=O`, the inhibition was 9.27% (inactive).

For `CC(C)=CCC/C(C)=C/CNC(=O)CC1C[C@H](C(=O)N2CCOCC2)[C@@]2(C)c3[nH]c4ccccc4c3CCN2C1=O` (some centres not stated), the inhibition is 7.27% (inactive).

As to `COc1ccc(-c2ccccc2[C@H]2[C@@H]3C=CC[C@@H](C)[C@@H]3C(=O)N2Cc2ccccc2)cc1`, the inhibition was 5.83% (inactive).

`C/C(=N\Nc1nc(-c2cc(C)ccc2C)cs1)c1cc2ccccc2oc1=O`: the inhibition is 6.23% (inactive).

As for `O=C(c1cc(Cl)ccc1F)N1CCCC(Nc2ccc3c(c2)OCCO3)C1` (configuration not stated), the inhibition was 30.3% (inactive).

With `Cc1ccc(NC2CCCN(C(=O)c3ccccc3N3CCOCC3)C2)cc1C` (configuration not stated), the inhibition is 0.36% (inactive).

Turning to `COC(=O)c1cccc(C(=O)N2CCCC(Nc3ccc4c(c3)OCCO4)C2)c1` (configuration not stated), the inhibition was 29.2% (inactive).

In the case of `CSCc1ccc(C(=O)N2CCCC(Nc3ccc(F)cc3)C2)o1` (configuration not stated), the inhibition was 7.33% (inactive).

In the case of `COc1ccc(C(=O)C2CCCN(C(=O)c3ccc(CSC)o3)C2)cc1F` (configuration not stated), the inhibition was 5.42% (inactive).

As to `Cc1cc(C)c(C(=O)N2CCCC(Nc3ccc(F)cc3)C2)o1` (configuration not stated), the inhibition is 1.75% (inactive).

On to `Cc1cc(C)c(C(=O)N2CCCC(Nc3ccc(C)c(C)c3)C2)o1` (configuration not stated), for which the inhibition was -18% (inactive).

As to `O=C(c1ccccc1N1CCOCC1)N1CCCC(Nc2ccc(F)cc2)C1` (configuration not stated), the inhibition was 9.71% (inactive).

Take `O=S(=O)(c1ccccc1)c1nc(-c2ccccc2)oc1N1CCOCC1`: the inhibition is 6.03% (inactive).

`Cc1nnc(SCc2ccccc2)n1N`: the inhibition was -3.52% (inactive).

As to `O=C(O)c1ccc(/C=N/O)cc1`, the inhibition was 1.83% (inactive).

On to `CC(C)(C)NC(=O)C(c1ccccc1)N(C(=O)CNC(=O)c1cccs1)c1cccnc1` (configuration not stated), for which the inhibition is 4.59% (inactive).

As to `COc1ccc(C=O)cc1Cn1c(=O)n(CCC(=O)NCc2ccco2)c(=O)c2sccc21`, the inhibition was 8.39% (inactive).

Turning to `Cc1cccc(C(=O)Nc2cccc(C(=O)N/N=C/c3cccc(C)n3)c2)c1`, the inhibition was 13.9% (inactive).

Consider `CSc1cc(SC)ncn1`, for which the inhibition is 1.8% (inactive).

`CC(C)(CN1CCOCC1)NS(=O)(=O)c1ccccc1`: the inhibition was 1.36% (inactive).

With `CCN(CC(=O)Nc1cccc(F)c1)Cc1nc2ccccc2c(=O)[nH]1`, the inhibition was -2.26% (inactive).

Take `CN(C)C(/C=C/Nc1ccc(C#N)cc1)=C(C#N)C#N`: the inhibition was 4.16% (inactive).

As to `Cc1ccc(C2=CSC3=NCCN23)cc1`, the inhibition is 11.6% (inactive).

As for `CC1=CC(C)(C)N(C(=O)CCl)c2cc(C)ccc21`, the inhibition is 2.46% (inactive).

As for `CC1=CC(C)(C)N(C(=O)CNC2CCCCC2)c2cc(C)ccc21`, the inhibition is 30.1% (inactive).

For the molecule `CCOc1ccccc1C(C(=O)NC1CCCC1)N(C(=O)c1csnn1)C1CC1` (configuration not stated), the inhibition was 6.21% (inactive).

As a reminder, the inhibition is the change of the read-out against control, counted positive when it falls.
